# Compound activity from PubChem BioAssay.
# Sampled rows, rich in hits. Any-hit rate of the full collection: about 27%.
# CYP2C19 inhib: blocks human cytochrome P450 2C19. P33261. CYP2C19 Supersomes, luciferin-H EGE luminescence, 30 min. inhibition, % at 5 µM. hit rate 21% among 96,000. AID 778;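 active = CYP2C19 inhibition above a set limit at 5 µM in the primary screen, cut at about 50% in these data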;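 also: plate controls were negative control wells for no effect and 2.5 mM tranylcypromine positive control for full effect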
# Target sequence (P33261 whole entry, looked up): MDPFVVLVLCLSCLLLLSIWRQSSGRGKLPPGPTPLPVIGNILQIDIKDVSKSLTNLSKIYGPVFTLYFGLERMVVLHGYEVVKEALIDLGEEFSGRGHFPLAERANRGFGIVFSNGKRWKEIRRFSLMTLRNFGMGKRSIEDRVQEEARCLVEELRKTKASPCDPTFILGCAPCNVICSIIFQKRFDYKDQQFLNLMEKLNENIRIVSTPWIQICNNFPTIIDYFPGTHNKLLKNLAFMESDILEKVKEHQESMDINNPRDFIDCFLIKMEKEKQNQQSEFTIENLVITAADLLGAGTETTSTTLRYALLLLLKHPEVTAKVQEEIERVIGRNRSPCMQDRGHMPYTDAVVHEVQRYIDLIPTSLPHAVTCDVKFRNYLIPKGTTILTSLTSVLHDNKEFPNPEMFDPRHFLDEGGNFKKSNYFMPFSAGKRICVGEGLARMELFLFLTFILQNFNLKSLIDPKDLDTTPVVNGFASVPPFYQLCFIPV
# CYP2C19 activ: activators of human cytochrome P450 2C19; P33261; recombinant CYP2C19, luciferin-H EGE luminescence; hits give high values; 0 = fully inhibited enzyme, 1 = untreated enzyme; activation factor at 5 µM; 96,000 tested, under 10 active; AID 1025;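 active = activation factor of at least 2 at 5 µM in the primary screen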;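 also: 0 = wells with 2.5 mM tranylcypromine and 1 = vehicle-only wells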
# CYP2C9 inhib: human CYP2C9 inhibition | P11712 | CYP2C9 Supersomes, luciferin-H conversion, luminescence | inhibition, % at 5 µM | hit rate 20% among 96,000 | AID 777;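 active = blocking of liver enzyme CYP2C9 beyond about 50% at 5 µM, limit read from the data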
# PTK2B oligo ant: Pyk2 (human) oligomerization antagonism; Q14289; Q293 cells, Pyk2 FERM NanoBiT luminescence; hits give low values; z-score (the deposit names both 25 µM and 10 µM); hit rate 0.83% among 99,000; AID 1347419;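 active = Z-score of -3 or lower, scaled per plate to the spread of control and sample wells; inactive = z-score above -3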;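 also: negative z-score means lost luminescence so less FERM oligomerization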
# CYP2C9 activ: activators of human CYP2C9 | activation factor at 5 µM | P11712 | recombinant CYP2C9, luciferin-H conversion, luminescence; hits give high values; factor 1 = untreated enzyme, 0 = blocked | AID 1024 | hit rate 1.4% among 96,000;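 active = activation factor of 2 or more for CYP2C9 at a 5 µM dose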;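 also: 0 = sulfaphenazole-blocked wells and 1 = vehicle-only wells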
# Cav32 inh: human Cav3.2 channel inhibition, primary screen. AID 449739. B-score at 10 µM. hit rate 4% among 100,000. Cav3.2-expressing cells, Fluo-4 calcium fluorescence FDSS; hits give low values;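 active = single-dose well whose peak fluorescence ratio is a statistical outlier from its plate by either plate-standardised score or position-corrected B-score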
# Numbers without * were called inactive; x = no result shown.
SMILES,CYP2C19 inhib,CYP2C19 activ,CYP2C9 inhib,PTK2B oligo ant,CYP2C9 activ,Cav32 inh
CCOc1cc(NS(=O)(=O)c2ccc(OC)cc2)c(OCC)cc1NC(=O)c1ccco1,x,x,x,-1.7,x,0.21
CC(C)CCNC(=S)Nc1ccc(F)cc1,x,x,x,1.5,x,0.86
COC(=O)c1cn(NC(=O)C2CCCO2)c(=O)c2ccccc12 (centres undefined),x,x,x,2,x,0.36
Cn1c(SCC(=O)NCc2cccs2)nnc1-c1cccs1,-16,1.2,-14,-0.14,1.1,0.9
CCn1cc(CNC(=O)c2cc(-c3ccccc3OC)nc3ccccc23)c(C)n1,9,0.9,32,-0.2,0.7,0.99
CCOC(=O)CN1C(=O)C(C)(C)Oc2ccc(C(=O)Nc3ccccc3)cc21,7,0.9,50,-0.93,0.5,-0.5
COC(=O)c1sc(N)c(C(=O)OC)c1CSc1nnnn1C,92*,0.1,55*,0.24,0.5,1.2
Cc1cc(C)n(C(=O)c2ccc(C)c(S(=O)(=O)N3CCCCC3)c2)n1,91*,0.1,91*,0.58,0.1,-2.2
CC(C)Oc1ccccc1C1CC(=O)Nc2cc3c(cc21)OCO3 (centres undefined),99*,0,76*,-2.5,0.2,-0.17
Cc1ccc(C)c(S(=O)(=O)NCc2ccc(C(=O)N3CCCCC3C)cc2)c1 (centres undefined),57*,0.4,-53,-0.49,1.5,-1.5
Cc1cc(C)cc(NC(=O)CN2CCCN(S(=O)(=O)c3ccc(Br)s3)CC2)c1,31,0.7,-68,-0.33,1.7,-3.3
COCCN1C(=O)c2oc3cc(C)c(C)cc3c(=O)c2C1c1cccc(O)c1 (centres undefined),x,x,x,-1.7,x,1.2
COc1ccc(S(=O)(=O)n2nc(OC(=O)c3cccs3)cc2NC(=O)c2cccs2)cc1,x,x,x,x,x,-0.051
CCOC(=O)c1[nH]c2ccc(F)cc2c1NC(=O)CN1CCN(C/C=C/c2ccccc2)CC1,52*,0.5,59*,0.12,0.4,x
CC(C)n1nnnc1SCC(=O)c1ccc2c(c1)OCCO2,63*,0.4,4,0.07,1,0.27
Nn1c(SCC(=O)Nc2cccc(F)c2)nnc1C1CCCCC1,54*,0.5,53*,0.81,0.5,0.61
Cn1c(-c2cccc(OCc3ccccc3)c2)nc2c1c(=O)[nH]c(=O)n2Cc1ccccc1,5,1,54*,-0.71,0.5,0.46
C=C(Cl)COc1ccc2c(CCC)cc(=O)oc2c1,23,0.8,27,0.04,0.7,-2.7
CCOc1ccccc1C(=O)Nc1cc(Cl)ccc1O,-9,1.1,-27,-3.7*,1.3,0.22
CC1Cc2ccccc2N1C(=O)CSc1nc2ccccc2n1CC(=O)N1CCOCC1 (centres undefined),-2,1,44,3.4,0.6,-1.7
CCCOc1ccc(NC(=O)c2c(-c3ccccc3)noc2C)cc1,6,0.9,1,x,1,0.44
Cc1cc([N+](=O)[O-])nn1CC(=O)NCc1ccco1,x,x,x,0.72,x,x
CC(C)(C)NC(=O)C(c1ccncc1)N(Cc1cccs1)C(=O)Cn1nnc(-c2cccs2)n1 (centres undefined),92*,0.1,92*,-0.38,0.1,-1
O=C(N/N=C/c1ccncc1)c1ccccc1,33,0.7,3,1.5,1,0.7
Cc1ccc(C(=O)CSC2=NC(N)=C(C#N)C3(CCCCC3)C2C(N)=O)cc1 (centres undefined),22,0.8,30,-0.89,0.7,-0.2
SMILES,CYP2C19 inhib,CYP2C19 activ,CYP2C9 inhib,PTK2B oligo ant,CYP2C9 activ,Cav32 inh
COC(=O)Nc1ccc2ncn(C)c(=O)c2c1,-6,1.1,-4,x,1,-1.1
Cc1ccc(NC(=O)CSc2ncc(-c3ccccc3)n2C(=O)c2ccccc2)cc1,69*,0.3,59*,-1.3,0.4,-0.98
O=C(COc1ccc2ccccc2c1)NNC(=O)Cc1cccc2ccccc12,x,x,x,1.5,x,-0.32
Cn1c(SCC(=O)NCc2ccc3c(c2)OCO3)nnc1C1COc2ccccc2O1 (centres undefined),28,0.7,34,0.08,0.7,0.46
CCOC(=O)CNC(=O)CSc1nc(Cc2cccs2)nc2ccccc12,58*,0.4,44,-0.56,0.6,-2.7
CN(CC(=O)NCc1ccccc1)S(=O)(=O)c1cnc[nH]1,100*,0,80*,0.26,0.2,x
CC(=O)N1c2c(cc(Br)cc2S(=O)(=O)NCc2cccnc2)CC1C (centres undefined),6,0.9,-12,0.21,1.1,x
COC(=O)c1ccc(NC(=O)CSc2nnc(C(C)NC(=O)c3ccccc3Cl)n2C)cc1 (centres undefined),-8,1.1,8,0.66,0.9,0.99
Cc1ccc(C(C#N)N2CCOCC2)cc1 (centres undefined),x,x,x,-0.1,x,-0.82
O=C(c1ccco1)N1CCN(C(c2cccs2)c2sc3ncnn3c2O)CC1 (centres undefined),52*,0.5,44,x,0.6,0.88
COc1ccc(OC)c(/C=N/NC(=O)c2cc(-c3ccc(C)o3)nc3ccccc23)c1,x,x,x,-0.52,x,x
O=C(OCC(=O)N1CCCC1)c1cccs1,5,1,-4,0.04,1,-0.054
O=C(OCC(=O)N1CCc2ccccc21)c1cccnc1,77*,0.2,33,0.2,0.7,0.065
O=C(Nc1ccccc1C(=O)O)c1ccc(NC(=O)c2ccc(Br)o2)cc1,23,0.8,78*,-2.9,0.2,-0.088
Cc1ccc(Cl)cc1N1CCN(C(=O)c2ccc(NS(=O)(=O)c3c(C)noc3C)cc2)CC1,15,0.9,100*,0.66,0,x
COc1ccc(C(=O)N2CC3(CC(c4cccc([N+](=O)[O-])c4)=NO3)C[C@H]2C(=O)NCC(N)=O)cc1 (some centres undefined),11,0.9,14,x,0.9,0.2
Cc1cc(NC(=O)CSc2nnc3c4c(C)c(C)sc4ncn23)no1,36,0.6,56*,0.22,0.4,-0.18
COc1ccc(N(CC(=O)Nc2cc(OC)ccc2OC)S(=O)(=O)c2c(C)nn(C)c2C)cc1,76*,0.2,84*,x,0.2,x
Cn1c(SCc2nc(-c3ccc(Cl)cc3)no2)nnc1-c1ccco1,60*,0.4,56*,x,0.4,x
CCn1c(COc2ccc3c(c2)OCO3)nnc1SCC(=O)c1ccc(Cl)cc1,-10,1.1,51*,0.8,0.5,0.25
Cc1ccc(S(=O)(=O)N2CCN(C3CC(=O)N(Cc4ccccc4)C3=O)CC2)cc1C (centres undefined),60*,0.4,-58,-0.13,1.6,-1.4
CCN(C(=O)CN1CCN(c2ccc(OC)cc2)CC1)c1c(N)n(Cc2ccccc2)c(=O)[nH]c1=O,-16,1.2,-5,0.09,1,-0.6
O=C(O)c1ccc(CNCc2c(Cl)cccc2Cl)cc1,-15,1.1,-15,0.25,1.1,0.56
COc1cc(SC)ccc1C(=O)N(C)Cc1ccccc1,98*,0,-38,-1.3,1.4,-0.88
Cc1n[nH]c(C)c1S(=O)(=O)N(CC(=O)N1CCc2ccccc21)c1ccc(C(C)C)cc1,19,0.8,58*,x,0.4,3*
CCOc1ccc2cc(C#N)c(SCC(=O)NC(C)CC)nc2c1 (centres undefined),-5,1,54*,x,0.5,-0.008
CCOC(=O)C1CCN(C(C)=C2C(=O)c3ccccc3C2=O)CC1,5,1,14,0.29,0.9,0.9
